Data reported in PubChem BioAssay.

Test: mitochondrial membrane potential change in A549 cells, profiling panel, cell-based, JC-1 fluorescence, basal, 24 h, 100 nL (AID 1138);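 note: A549 lung adenocarcinoma cells under basal conditions with no added stimulus; test concentration not given here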
Details: higher = more signal

Row | Structure (SMILES) | z-score
1 | COCCOC(=O)N1C(=O)[C@@]2(c3cc(C#CCC(C(=O)OC)C(=O)OC)ccc31)[C@H](C(N)=O)[C@H]1C(=O)O[C@H](c3ccccc3)[C@H](c3ccccc3)N1[C@@H]2c1ccc(O)cc1 | -2.31
2 | COc1cc(OC)c(C(O)C2C=CC3C(=O)N(c4ccccc4)C(=O)C3N2Nc2ccc(C(C)C)cc2)cc1Br (stereo unspecified) | 0.568
3 | C#CCN1[C@@H](Cc2ccccc2)C(=O)O[C@H](Cc2ccccc2)[C@@H]1/C=C/C1CC1 | 4.04
4 | CN(C)CCCNC(=O)[C@@H]1c2ccccc2C(=O)N(Cc2ccccc2C(F)(F)F)[C@H]1c1ccc(CO)cc1 | 2.89
5 | COc1ccc([Si](C)(C)[C@H]2[C@H](CCO)O[C@@]3(C(=O)N(Cc4ccc(NC(=O)[C@H](C)O)cc4)c4ccccc43)[C@@H]2C)cc1 | -1.45
6 | CCOC(=O)C[C@H]1[C@H](OC(=O)c2ccccc2-c2ccccc2)[C@@H](NC(=O)c2ccc3ccccc3c2)c2cc(OCCCO)ccc2N1C(=O)Cc1ccc(OC)cc1 | 0.847
7 | COCCCN1C(=O)[C@@]2(c3ccc([N+](=O)[O-])cc3)CC(=O)N(CC34CC5CC(CC(C5)C3)C4)[C@@H]2c2ccc(CO)cc21 | 0.961
8 | C=C1C(=O)C=C2CN(C(=O)c3ccccc3)[C@@](Cc3ccc(OC)cc3)(C(=O)OC)[C@@H]12 | -0.322
9 | C=CCNC(=O)[C@H]1[C@@H]2C(=O)O[C@@H](c3ccccc3)[C@@H](c3ccccc3)N2[C@@H](c2ccc(OCCO)cc2)[C@]12C(=O)Nc1ccccc12 | -0.287
10 | COCCOC(=O)N1C(=O)[C@@]2(c3ccccc31)[C@H](c1ccc(O)cc1)N1[C@H](c3ccccc3)[C@H](c3ccccc3)OC(=O)[C@H]1[C@@H]2C(=O)N1CCCCCCC1 | -1.16
11 | C[N+](C)(C)CCCCNC(=O)[C@H]1C[C@H]2C(=O)N[C@@H](Cc3ccccc3)C(=O)N2[C@H]1c1cccc(OCCO)c1 | -0.243
12 | CC(C)[Si](C#CCCc1ccccc1)(O[C@H](c1ccccc1)c1cn(Cc2ccccc2)nn1)C(C)C | 0.26
13 | COc1ccc([Si](C)(C)[C@@H]2[C@@H](CC(=O)N3Cc4ccccc4C[C@H]3CO)O[C@]3(C(=O)N(Cc4cccc(N5CCOC5=O)c4)c4ccccc43)[C@H]2C)cc1 | -0.661
14 | CN1C(=O)[C@@H]2[C@@H](CC(COc3ccccc3)=C3[C@@H](CCc4ccccc4)OB(O)C[C@@H]32)C1=O | 0.208
15 | COc1cc(C(O)C2C=CC3C(=O)N(c4ccccc4)C(=O)C3N2Nc2ccccc2F)cc(OC)c1OC (stereo unspecified) | -0.374
16 | CCCCN1CC=CC23O[C@@H]4/C=C\CCCOC(=O)C4[C@H]2C(=O)N(C(CO)C(C)C)[C@@H]3C1=O (stereo partly specified) | -0.455
17 | O=C1N(CCS(=O)(=O)c2ccccc2)c2ccccc2C[C@]12N=C(c1ccc(OCCCO)cc1)O[C@@H]2c1ccccc1 | 0.972
18 | O=C1NC(=O)C2C1C=CC(C(O)c1ccc([N+](=O)[O-])cc1)N2Nc1ccccn1 (stereo unspecified) | -0.0893

Row | Structure (SMILES) | z-score
19 | O=C1[C@H]2C=C(I)[C@H](C[C@@H]2OCCCCCCO)[C@@]12CO2 | 0.368
20 | CN(C)C(=O)[C@]1(Cc2ccccc2)N=C(c2ccc(OCCCO)cc2)O[C@@H]1c1ccccc1CN=[N+]=[N-] | 0.829
21 | Cc1ccc(C(C)CC(O)C2C=CC3C(=O)N(C)C(=O)C3N2Nc2ccccc2)o1 (stereo unspecified) | 0.16
22 | CCCCCCc1nc(-c2ccc(-c3ccc(Cl)c(Cl)c3)o2)cc2c1[Si](C(C)C)(C(C)C)OC2 | -0.413
23 | CC1CC/C=C\[C@H]2OC34C=CCN(c5ccc(Cl)cc5)C(=O)[C@H]3N(CCCCCCO)C(=O)[C@]4(C)C2C(=O)O1 (stereo partly specified) | 1
24 | C=C(CCCC)/C(=C/C[C@H](OC(=O)c1ccncc1)c1cccc(OCCO)c1)c1cnc2ccccc2c1 | 2.01
25 | C[C@@H]1ON(c2ccccc2)[C@H](c2ccccc2)[C@H]1C(=O)O | -0.152
26 | CCOC(=O)C1=CC[C@@H](c2ccc(OC)cc2)N(S(=O)(=O)c2ccc(C)cc2)[C@H]1CC | 2.69
27 | COC(=O)[C@@]1(Cc2ccc(OC)cc2)[C@H]2c3cc(C(=O)N(C)C)[nH]c3C[C@H]2CN1C(=O)c1ccccc1 | 0.638
28 | CCCCC(O)C1C=CC2C(=O)N(c3ccccc3)C(=O)C2N1Nc1ccccc1 (stereo unspecified) | 0.656
29 | CC(C)OC(=O)CC(=O)CC(O)c1cccc([N+](=O)[O-])c1 (stereo unspecified) | -0.428
30 | O=C1NC(=O)C2C1C=CC(C(O)c1ccc(B(O)O)cc1)N2Nc1ccc(Cl)cc1Cl (stereo unspecified) | -0.711
31 | O=C1c2ccccc2[C@@]2(Cc3ccccc3N(Cc3ccccc3)C2=O)[C@H](c2ccc(CO)cc2)N1Cc1ccccc1Cl | -0.00887
32 | CO[C@H]1O[C@H](CO)[C@@H](OC(=O)Nc2ccccc2)[C@H](OC(=O)Nc2ccccc2)[C@H]1OC(=O)Nc1ccccc1 | 0.281
33 | COCCCNC(=O)[C@@]1(CCS(=O)(=O)c2ccccc2)COC(c2ccc(OCCCO)cc2)=N1 | 0.206
34 | COc1ccc(C(O)C2C=CC3C(=O)NC(=O)C3N2Nc2ccc(Cl)cc2Cl)c2ccccc12 (stereo unspecified) | -0.209
35 | O=C1C[C@@](C(=O)O)(c2ccc([N+](=O)[O-])cc2)[C@@H](c2ccc(CO)cc2)N1C1CCCCC1 | 0.57
36 | CC(C)(C)N1CC=CC23O[C@@H]4/C=C\CCCOC(=O)C4[C@H]2C(=O)N(CCCCCO)[C@@H]3C1=O (stereo partly specified) | -0.137
